Data on 23 compounds can be found in PubChem BioAssay (NCATS).

Inconclusive results are not listed. The source made the active and inactive calls. Calls follow the shape of the dose curve; as a rule, active = well fitted curve in the direction sought with a large enough effect; inconclusive = small, poorly fitted or top-dose-only effect, or another doubt; inactive = no such curve, though single readings can be large; an effect the other way counts as inactive or inconclusive.

A short description of experiment [1]: qHTS of pediatric cancer cell lines to identify multiple opportunities for drug repurposing: Primary screen for BT-37 cells (AID 1347094). Also: potency is read from the fitted curve at half-maximal effect. In outline:
(§1)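 CRCs from 8- or 11-point titrations (lowest final 0.59 nM NPC, 0.78 nM MIPE). Cell viability: CellTiter-Glo after 48 h incubation, 15 min room-temperature development, luminescence imaging.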
Background: In qHTS, concentration-response curves come from the screen itself.

Experiment [2] in a line: qHTS of pediatric cancer cell lines to identify multiple opportunities for drug repurposing: Primary screen for NB-EBc1 cells (AID 1347095). Also: potency is read from the fitted curve at half-maximal effect. In a few lines: as §1
Experiment [3] is described as follows: qHTS of pediatric cancer cell lines to identify multiple opportunities for drug repurposing: Primary screen for U-2 OS cells (AID 1347096). Also: nearly all actives have a fitted effect of over 50% in size. In a few lines:
(§2)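 Cells (500-1,000/well) in growth media were settled 5 h at 37 degrees C, then given compounds for 48 h. Viability was read as CellTiter-Glo luminescence. Primary runs used MIPE at 11 points (0.78 nM-46 µM) and NPC at 8 points (0.59 nM-46 µM); follow-ups used 11 points.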

Experiment [4] is described as follows: qHTS of pediatric cancer cell lines to identify multiple opportunities for drug repurposing: Primary screen for SK-N-SH cells (AID 1347098). Also: nearly all actives have a fitted effect of over 65% in size. Also: potency is read from the fitted curve at half-maximal effect. In outline:
(§3)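 Cells (500-1,000/well) rested 5 h, then received compounds for 48 h; metabolically active cells were measured by CellTiter-Glo luminescence. Final concentrations spanned up to 46 µM (MIPE, 11-point) or 0.59 nM-46 µM (NPC, 8-point) in primary screens, 11-point in follow-ups.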

Experiment [5] can be described thus: qHTS of pediatric cancer cell lines to identify multiple opportunities for drug repurposing: Primary screen for NB1643 cells (AID 1347099). Also: nearly all actives have a fitted effect of over 50% in size. In outline:
as §1

Experiment [6] is described as follows: qHTS of pediatric cancer cell lines to identify multiple opportunities for drug repurposing: Primary screen for LAN-5 cells (AID 1347100). Also: potency is read from the fitted curve at half-maximal effect. In a few lines: as §2
A short description of experiment [7]: qHTS of pediatric cancer cell lines to identify multiple opportunities for drug repurposing: Primary screen for Rh30 cells (AID 1347107). Also: series mostly up to about 46 µM; nearly all actives have a fitted effect of over 75% in size. In outline: as §2
Experiment [8] can be described thus: qHTS of pediatric cancer cell lines to identify multiple opportunities for drug repurposing: Primary screen for Rh41 cells (AID 1347108).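 Also: series mostly up to about 46 µM; luminescence drop marks cytotoxic hits; nearly all actives have a fitted effect of over 70% in size.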 In outline:
as §1

The nature of experiment [9]: qHTS of pediatric cancer cell lines to identify multiple opportunities for drug repurposing: Primary screen for Saos-2 cells (AID 1347097). Also: nearly all actives have a fitted effect of over 40% in size. Also: potency is read from the fitted curve at half-maximal effect. In a few lines: as §1
Experiment [10] in a line: qHTS of pediatric cancer cell lines to identify multiple opportunities for drug repurposing: Primary screen for OHS-50 cells (AID 1347103). Also: nearly all actives have a fitted effect of over 40% in size. Also: potency is read from the fitted curve at half-maximal effect. In a few lines: as §3
A short description of experiment [11]: qHTS of pediatric cancer cell lines to identify multiple opportunities for drug repurposing: Primary screen for RD cells (AID 1347104). Also: nearly all actives have a fitted effect of over 55% in size. Also: potency is read from the fitted curve at half-maximal effect. In a few lines: as §1
Experiment [12] in a line: qHTS of pediatric cancer cell lines to identify multiple opportunities for drug repurposing: Primary screen for MG 63 (6-TG R) cells (AID 1347105). Also: nearly all actives have a fitted effect of over 50% in size. Also: potency is read from the fitted curve at half-maximal effect. In outline: as §1
The nature of experiment [13]: qHTS of pediatric cancer cell lines to identify multiple opportunities for drug repurposing: Primary screen for control Hh wild type fibroblast cells (AID 1347106).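 Also: series mostly up to about 46 µM; a drop in luminescence marks cytotoxicity and a rise apparent proliferation; nearly all actives have a fitted effect of over 55% in size.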 In a few lines:
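Viability after 48 h compound treatment at 37C, 500-1,000 cells/well, read as ATP luminescence with CellTiter-Glo. Primary screens used 11-point (MIPE, 0.78 nM-46 µM) or 8-point (NPC, 0.59 nM-46 µM) final concentrations; follow-up screens used 11-point dilutions.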

Experiment [14] in a line: qHTS of pediatric cancer cell lines to identify multiple opportunities for drug repurposing: Primary screen for A673 cells (AID 1347092). Also: nearly all actives have a fitted effect of over 45% in size. Also: potency is read from the fitted curve at half-maximal effect. In a few lines: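 A673 cells (500-1,000 cells/well in growth media) were pre-incubated 5 h at 37 degrees C, then exposed to compounds for 48 h. Viability was read as CellTiter-Glo luminescence; concentration-response curves came directly from the primary screen.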

Experiment [15] can be described thus: qHTS of pediatric cancer cell lines to identify multiple opportunities for drug repurposing: Primary screen for Rh18 cells (AID 1347102). Also: nearly all actives have a fitted effect of over 65% in size. Also: potency is read from the fitted curve at half-maximal effect. In a few lines:
as §2

Experiment [16] in a line: qHTS of pediatric cancer cell lines to identify multiple opportunities for drug repurposing: Primary screen for SK-N-MC cells (AID 1347093). Also: potency is read from the fitted curve at half-maximal effect. In a few lines: (§4)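 Metabolically active cells were quantified by ATP-dependent luminescence (CellTiter-Glo, 15 min at room temperature) following 48 h treatment. Cells had been plated at 500-1,000 per well and settled for 5 h beforehand.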

Experiment [17] is described as follows: qHTS of pediatric cancer cell lines to identify multiple opportunities for drug repurposing: Primary screen for BT-12 cells (AID 1347101). Also: potency is read from the fitted curve at half-maximal effect; nearly all actives have a fitted effect of over 25% in size. In outline:
as §3

Experiment [18] can be described thus: qHTS of pediatric cancer cell lines to identify multiple opportunities for drug repurposing: Confirmatory screen for SK-N-MC cells (AID 1347111).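 Also: potency is read from the fitted curve at half-maximal effect; cells exposed to compound for 48 h before the readout; nearly all actives have a fitted effect of over 70% in size.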 Conditions: SK-N-MC cell viability. In a few lines:
as §4

As to `O=C(CCCN1CCC(O)(c2cccc(C(F)(F)F)c2)CC1)c1ccc(F)cc1`, the Potency entry in experiment [1], in experiment [2], in experiment [3], in experiment [4], in [5] and in [6] was “inactive” in each case. Further, the Potency entry in [7] and in experiment [8] was “inactive” in each case.
Turning to `COCC(=O)O[C@]1(CCN(C)CCCc2nc3ccccc3[nH]2)CCc2cc(F)ccc2[C@@H]1C(C)C`, the Potency in experiment [9] is 26.6 µM (active); in experiment [4], 19.4 µM (active); in experiment [10], 21.9 µM (active); in [11], 26.6 µM (active); in [12] it was 21.1 µM (active). Further, the Potency entry in [5] was “inactive”. In addition, in experiment [13], the outcome was inactive.
For `CCCCCCCC/C=C\CCCCCCCC(=O)NCc1ccc(O)c(OC)c1`, the Potency in experiment [14] was 2.66 µM (active). Moreover, the Potency result in [1], in [4], in experiment [5], in experiment [15], in experiment [11] and in experiment [7] was “inactive” throughout. Besides, in experiment [13], the call was inactive.
`COc1cc(C(=O)OCCCN2CCCN(CCCOC(=O)c3cc(OC)c(OC)c(OC)c3)CC2)cc(OC)c1OC`: the Potency result in [16], in experiment [2], in [3], in experiment [9], in [4] and in [5] was “inactive” in each case. In addition, the Potency entry in experiment [15], in [12], in [7] and in [8] was “inactive” in each case. In addition, the outcome in experiment [13] was inactive.
`COc1ccc2c(c1OC)C(=O)O[C@@H]2[C@H]1c2c(cc3c(c2OC)OCO3)CCN1C`: the Potency entry in [1], in experiment [5], in experiment [15], in experiment [10], in experiment [11] and in experiment [7] was “inactive” throughout. Also, the Potency entry in experiment [8] was “inactive”. Also, the compound was classed as inactive in experiment [13].
Regarding `Fc1ccc(C(c2ccc(F)cc2)N2CCN(C/C=C/c3ccccc3)CC2)cc1`, the Potency entry in experiment [5], in [15], in experiment [7] and in [8] was “inactive” each time. For the same compound, in [10], the Potency was 17.4 µM (active). For the same compound, in experiment [13], the compound was classed as inactive.
For the compound `CN(C)CC/C=C1\c2ccccc2COc2ccccc21`, the Potency entry in experiment [16], in experiment [1], in experiment [2], in experiment [3], in [5] and in experiment [6] was “inactive” in each case. Besides, the Potency result in experiment [12] and in [7] was “inactive” throughout. In experiment [13], the compound was called inactive.
`CCCC(C(=O)OCCN(CC)CC)(c1ccccc1)c1ccccc1`: the Potency is 30.9 µM (active) in experiment [1]; 26.6 µM (active) in [9]; 19.4 µM (active) in experiment [4]; 30.9 µM (active) in experiment [10]; 29.9 µM (active) in experiment [11]. Besides, the Potency result in experiment [6] is “inactive”. Further, in experiment [13], the compound was classed as inactive.
As to `O=C1NCN(c2ccccc2)C12CCN(CCCC(c1ccc(F)cc1)c1ccc(F)cc1)CC2`, the Potency in [16] was 16.8 µM (active); in [9], 13.3 µM (active); in experiment [4], 13.7 µM (active); in experiment [10], 15.5 µM (active); in experiment [11], 26.6 µM (active). Further, in experiment [5], the Potency result is “inactive”. Besides, the result in experiment [13] was inactive.
Consider `Nc1nc(N)c2nc(-c3ccccc3)c(N)nc2n1`, for which the Potency in experiment [16] was 0.531 µM (active); in [1], 13.8 µM (active); in experiment [2], 8.41 µM (active); in experiment [6] it was 13.3 µM (active); in [17] it was 13.8 µM (active); in experiment [11], 23.7 µM (active). Further, the Potency in experiment [18] was 3.69 µM (active). Besides, the Potency result in experiment [5], in experiment [15], in experiment [12] and in experiment [8] was “inactive” each time.
On to `CCNC(=O)N1CCN(CCCC(c2ccc(F)cc2)c2ccc(F)cc2)CC1`, for which the Potency entry in experiment [14], in experiment [2], in [3], in experiment [9], in [5] and in experiment [6] was “inactive” each time. Also, the Potency result in experiment [15], in experiment [11], in experiment [12] and in experiment [7] was “inactive” throughout. In addition, the Potency in experiment [4] is 30.7 µM (active). Besides, in [13], the outcome was inactive.
For the compound `COCCCC/C(=N\OCCN)c1ccc(C(F)(F)F)cc1`, the Potency result in [1], in [3], in [5], in experiment [6], in [15] and in experiment [12] was “inactive” each time. Further, the Potency entry in [7] and in experiment [8] was “inactive” in each case. The call in experiment [13] was inactive.
Turning to `COCCOC(=O)C1=C(C)NC(C)=C(C(=O)OC(C)C)C1c1cccc([N+](=O)[O-])c1` (centres undefined), the Potency result in experiment [3], in experiment [4] and in experiment [5] was “inactive” throughout. Further, the Potency in experiment [15] is 18.8 µM (active); in experiment [10] it was 24.6 µM (active). In addition, in experiment [13], the outcome was inactive.
With `OCCN1CCN(CC/C=C2/c3ccccc3Sc3ccc(C(F)(F)F)cc32)CC1`, the Potency entry in [2], in [7] and in experiment [8] was “inactive” throughout. The Potency in experiment [4] was 13.7 µM (active); in experiment [6], 23.7 µM (active); in experiment [10] it was 24.6 µM (active); in experiment [11], 26.6 µM (active).
On to `NC(N)=N/N=C/c1c(Cl)cccc1Cl`, for which the Potency result in [16], in experiment [1], in experiment [3], in experiment [9], in experiment [5] and in [6] was “inactive” in each case. Moreover, the Potency result in experiment [15], in experiment [7] and in experiment [8] was “inactive” each time. Further, the call in experiment [13] was inactive.
On to `CCCCNc1c(C(=O)OCC)c(C)nc2c1cnn2CC`, for which the Potency result in experiment [1], in [2], in [3], in experiment [5], in experiment [15] and in [11] was “inactive” in each case. Also, the Potency result in [12], in experiment [7] and in experiment [8] was “inactive” in each case. Also, the figures for the Potency in experiment [9] and in experiment [10] were 26.6 µM (active) and 34.7 µM (active), respectively. The compound was called inactive in experiment [13].
Consider `CN(C)CCCN1c2ccccc2Sc2ccccc21`, for which the Potency entry in experiment [16], in [3], in experiment [5], in [6], in experiment [12] and in experiment [7] was “inactive” throughout. Further, the Potency entry in experiment [8] was “inactive”. Also, the Potency in [10] is 17.4 µM (active). Besides, the call in experiment [13] was inactive.
On to `Cc1ccc(Cl)c(Nc2ccccc2C(=O)O)c1Cl`, for which the Potency result in experiment [14], in experiment [1], in experiment [6], in experiment [15], in experiment [10] and in experiment [11] was “inactive” throughout. Besides, the Potency entry in experiment [7] and in experiment [8] was “inactive” throughout. For the same compound, the call in [13] was inactive.
`CNCCCN1c2ccccc2CCc2ccccc21`: the Potency result in experiment [3], in [9], in experiment [5], in experiment [6], in [7] and in [8] was “inactive” in each case. The Potency in experiment [4] was 30.7 µM (active); in [10] it was 15.5 µM (active).
In the case of `CC(C)(C)c1ccc(C(=O)CCCN2CCC(OC(c3ccccc3)c3ccccc3)CC2)cc1`, the Potency in experiment [16] is 21.1 µM (active); in experiment [1], 27.6 µM (active); in [9] it was 26.6 µM (active); in experiment [17] it was 19.5 µM (active); in [10], 15.5 µM (active); in experiment [11], 21.1 µM (active). The Potency result in [4] is “inactive”. For the same compound, the result in [13] was inactive.
Take `c1cc(CN2CCCCC2)cc(OCCCNc2nc3ccccc3s2)c1`: the Potency result in [2], in experiment [5], in experiment [15], in [12] and in experiment [7] was “inactive” in each case. Also, the Potency was 24.4 µM (active) in experiment [4] and 27.6 µM (active) in experiment [10].
Regarding `COC(=O)[C@@H](N)Cc1ccc(O)c(O)c1`, the Potency result in experiment [14], in experiment [1], in experiment [4], in experiment [5], in [6] and in experiment [15] was “inactive” throughout. The Potency result in [10], in experiment [11], in experiment [7] and in experiment [8] was “inactive” each time.
Turning to `COC(=O)C1=C(C)NC(C)=C(C(=O)OC(C)(C)CN(C)CCC(c2ccccc2)c2ccccc2)C1c1cccc([N+](=O)[O-])c1` (centres undefined), the Potency in experiment [16] was 13.3 µM (active); in experiment [6], 18.8 µM (active); in [10] it was 12.3 µM (active). Moreover, the Potency entry in experiment [12] was “inactive”. Also, the call in [13] was inactive.
